TRHR ag: agonists of human TRH receptor. TRHR cells, calcium flux fluo-8, FDSS agonist mode. activation, % at 2 µM. actives 0.18% (n = 360,000). P34981; also: 0% is about no effect
Target sequence (P34981 whole entry, looked up): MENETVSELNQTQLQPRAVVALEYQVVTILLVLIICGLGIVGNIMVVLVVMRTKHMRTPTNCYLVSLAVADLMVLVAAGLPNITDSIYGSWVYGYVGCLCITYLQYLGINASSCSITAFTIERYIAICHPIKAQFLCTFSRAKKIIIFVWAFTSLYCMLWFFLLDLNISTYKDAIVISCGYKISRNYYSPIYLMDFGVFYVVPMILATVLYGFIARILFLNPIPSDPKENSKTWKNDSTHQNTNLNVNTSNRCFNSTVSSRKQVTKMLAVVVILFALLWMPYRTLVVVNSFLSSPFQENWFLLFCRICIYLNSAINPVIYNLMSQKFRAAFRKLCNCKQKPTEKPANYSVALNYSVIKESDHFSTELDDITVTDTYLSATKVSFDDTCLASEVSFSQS
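Agonist-mode FDSS calcium read (Ex 480/Em 530, 1 s cycles) in 1536-well TRHR cells with fluo-8 dye, after 10-cycle baseline and 23 nL compound addition; TRH at EC20 (10 nM final) added afterwards for the enhancer phase.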
D1 PAM: human D1 dopamine receptor positive modulation; P21728; HEK293 TREx D1 cells, calcium flux, dopamine EC20 potentiation; potentiation, % at 10 µM; actives 0.036% (n = 360,000); in the data active = potentiation above about 30%; also: 0% is about no effect
TRHR PAM: allosterically enhances the human TRH receptor | P34981 | TRHR cells, fluo-8 calcium fluorescence, EC20 TRH enhancement | enhancement, % at 2 µM | actives 0.66% (n = 360,000) | AID 493056; in the data active = enhancement above about 30%; also: 0% is about no effect
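Enhancer read-out: after compound pinning and an initial kinetic agonist-mode read, an EC20 of TRH (10 nM final) was injected and fluo-8 calcium signal (Ex 480/Em 530) followed at 1 s/cycle for 100 cycles in TRHR-expressing cells.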
D1 agonist: agonists of human D1 dopamine receptor | actives 1% (n = 360,000) | HEK293 T-REx D1 cells, calcium flux, agonist mode | activation, % at 2 µM | P21728; also: 0% is about no effect
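Inducible HEK293 T-REx D1 cells, force-coupled to calcium signalling, were plated at 4000 cells/well with tetracycline and held overnight at 30 C. After no-wash calcium dye loading, compound-evoked calcium rise over 180 s flagged agonists.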
D1 antag: antagonists of human D1 dopamine receptor | activity change, negative = inhibition, % at 10 µM | AID 504652 | HEK293 TREx D1 cells, calcium flux, dopamine EC80; active compounds read low | actives 3.2% (n = 360,000) | P21728; in the data active = activity change below about -30%; also: % is scaled to controls: 0 for no effect and ±100 for the full control effect
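HEK293 T-REx cells expressing inducible, force-coupled D1 receptor; no-wash Ca dye, 30–90 min RT. Cmpd → 180 s read at 1 Hz → EC80 DA → 180 s read.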
Active calls of the source: *; ! = not active in a repeat. Rows were chosen to be rich in hits. Some 4.6% of all compounds tested hit in one or more screens of this group. Rule as the data show it, unless noted: active = activation above about 30%; inactive = the rest.

Screening CCOc1ccccc1C(=O)NC1CCN(Cc2ccccc2)CC1 returned TRHR ag 0.2, D1 PAM 0.4, TRHR PAM -3.4, D1 agonist 0.3 and D1 antag -31.3*.
For COc1ccc(N(CC(=O)NC2CCCC2)C(=O)c2ccc(C)s2)c(OC)c1 the results were TRHR ag -0.5, D1 PAM 13.9, TRHR PAM 0.8, D1 agonist 2.4 and D1 antag -21.1.
`CCOC(=O)C1CCN(S(=O)(=O)c2cc(-c3onc(C)c3C)ccc2C)CC1` gave TRHR ag -0.1, D1 PAM -4.0, TRHR PAM 9.8, D1 agonist 2.3 and D1 antag -36.1*.
Screening CN(Cc1ccccc1)C(=O)c1ccc(CSc2nc3cccnc3n2Cc2ccccc2F)cc1 returned TRHR ag 0.3, D1 PAM -3.6, TRHR PAM 4.4, D1 agonist 3.7 and D1 antag -6.8.
Screening Cc1noc(C)c1S(=O)(=O)N1CCN(c2ccc(Cl)cc2)CC1 returned TRHR ag -0.2, D1 PAM 0.9, TRHR PAM -4.6, D1 agonist -0.1 and D1 antag 0.6.
Screening COc1ccc(C(=O)NC2CC2)cc1OC1CCN(Cc2ccccc2F)CC1 returned TRHR ag -0.9, D1 PAM -3.9, TRHR PAM -1.2, D1 agonist 1.6 and D1 antag -53.4*.
Screening COc1ccc(C2CC(c3ccccc3)=NN2C(=O)COC(=O)c2cc(S(=O)(=O)N3CCOCC3)ccc2Cl)cc1 (stereo unspecified) returned TRHR ag 1.3, D1 PAM 0.2, TRHR PAM 39.7*, D1 agonist 9.3 and D1 antag -13.8.
`Nc1nnc(SCC(=O)Nc2ccc(N3CCOCC3)c(Cl)c2)s1` gave TRHR ag -2.2, D1 PAM -1.1, TRHR PAM 12.6, D1 agonist 8.7 and D1 antag -36.6*.
`CCc1nc2ccccc2c(C(=O)NCc2ccccc2)c1C` gave TRHR ag -1.9, D1 PAM -3.2, TRHR PAM -5.9, D1 agonist 1.0 and D1 antag -48.8*.
For Cn1c(=O)cc(Nc2ccccc2)[nH]c1=O the results were TRHR ag 1.0, D1 PAM -2.8, TRHR PAM 23.9, D1 agonist 2.7 and D1 antag 13.2.
CC(=O)c1ccc(N2CCN(C(=O)c3cc4c(s3)-c3ccccc3OC4)CC2)cc1 was read as TRHR ag 0.2, D1 PAM -5.2, TRHR PAM -1.3, D1 agonist 0.1 and D1 antag -64.4*.
Cc1cc(C)nc(N2CCCC(C(=O)NCc3cccs3)C2)n1 (stereo unspecified) was read as TRHR ag -1.0, D1 PAM 1.4, TRHR PAM 30.3*, D1 agonist 0.8 and D1 antag -0.5.
Screening O=C(NNC1=NC2(CCCC2)Cc2ccccc21)c1ccncc1 returned TRHR ag -0.1, D1 PAM -3.2, TRHR PAM 8.2, D1 agonist 0.8 and D1 antag 2.3.
Screening CCOc1ccc(-c2nnc(SCC(=O)NC3CCCCC3)nc2-c2ccc(OCC)c(OC)c2)cc1OC returned TRHR ag -0.4, D1 PAM 3.5, TRHR PAM -2.5, D1 agonist 1.3 and D1 antag 16.0.
Screening O=C(NC1CC2CCC(C1)N2Cc1ccccc1)c1ccccc1Br (stereo unspecified) returned TRHR ag 0.6, D1 PAM -9.5, TRHR PAM 5.8, D1 agonist 2.4 and D1 antag 24.8.
CC(C)(C)c1cc(=O)[nH]c(SCc2ccccc2Cl)n1 was read as TRHR ag -0.9, D1 PAM 5.2, TRHR PAM 0.0, D1 agonist 6.4 and D1 antag 9.7.
CCOC(=O)C1(Cc2ccc(Cl)cc2)CCN(C(=O)c2sc(C)nc2C)CC1 was read as TRHR ag 5.2, D1 PAM -3.9, TRHR PAM -6.8, D1 agonist 6.1 and D1 antag -7.3.
`O=C(CSc1nccn1-c1ccc(F)cc1)Nc1ccc(OC(F)(F)F)cc1` gave TRHR ag 0.2, D1 PAM -5.2, TRHR PAM 1.2, D1 agonist 0.3 and D1 antag -76.2*.
O=C(C1CC1)N1CCc2cc(S(=O)(=O)N(CCO)Cc3ccccc3)ccc21 was read as TRHR ag -0.2, D1 PAM -4.8, TRHR PAM -4.9, D1 agonist 11.4 and D1 antag -39.5*.
O=C(CN1C(=O)S/C(=C\c2ccccn2)C1=O)Nc1ccccc1 was read as TRHR ag 0.0, D1 PAM -3.9, TRHR PAM -0.1, D1 agonist 2.5 and D1 antag -2.0.
For Cc1ccc(NC(=O)c2ccc(-c3cccc(Cl)c3C)o2)cc1 the results were TRHR ag 1.7, D1 PAM -0.3, TRHR PAM 35.9*, D1 agonist 11.6 and D1 antag -4.7.
Screening CCn1c(=O)n(CC)c2cc(N3CCCC3)c(NC(=O)c3ccc(C)cc3)cc21 returned TRHR ag -0.8, D1 PAM -0.6, TRHR PAM -4.8, D1 agonist -0.6 and D1 antag -16.0.
Cc1nc2c(-c3ccccc3)c(C)nn2c(C)c1CCC(=O)NCc1ccc(F)cc1 was read as TRHR ag -0.2, D1 PAM -6.0, TRHR PAM 5.8, D1 agonist 0.2 and D1 antag -11.9.
Screening Cc1nn(-c2ccccc2)c(-n2cccc2)c1C(=O)N1CCN(c2ccccc2)CC1 returned TRHR ag -1.0, D1 PAM 0.1, TRHR PAM -6.8, D1 agonist -2.6 and D1 antag 24.5.
N#C/C(=N\Nc1cccc(C(F)(F)F)c1)C(=O)c1ccsc1 was read as TRHR ag 0.3, D1 PAM -2.9, TRHR PAM 0.8, D1 agonist 22.3 and D1 antag -32.4*.
Screening Cc1cc2c(s1)c1cnn(Cc3ccc(C(F)(F)F)cc3)c(=O)c1n2C returned TRHR ag -0.3, D1 PAM -7.0, TRHR PAM -1.5, D1 agonist 1.7 and D1 antag 13.4.
For CCc1ccc(C2C(C(=O)Nc3ccccc3OC)=C(C)Nc3nc(SCc4ccccc4)nn32)cc1 (stereo unspecified) the results were TRHR ag -0.6, D1 PAM 0.1, TRHR PAM 9.6, D1 agonist 2.3 and D1 antag 0.3.
Screening COc1ccccc1CNC(=O)CCNS(=O)(=O)c1ccc2c(c1)oc(=O)n2C returned TRHR ag 0.5, D1 PAM -7.4, TRHR PAM -20.8, D1 agonist 0.5 and D1 antag -36.1*!.
For COCCNC(=O)CN(C(=O)CCC(=O)Nc1ccccn1)c1ccc(F)cc1 the results were TRHR ag 0.0, D1 PAM -5.2, TRHR PAM 33.4*, D1 agonist 3.1 and D1 antag -0.4.
`O=C(NCCCn1ccnc1)C(=O)NCC1OCCCN1S(=O)(=O)c1ccc(Cl)cc1` (stereo unspecified) gave TRHR ag -0.4, D1 PAM -5.1, TRHR PAM -1.5, D1 agonist 0.4 and D1 antag -51.0*.

Compound activity: PubChem, National Center for Advancing Translational Sciences (NCATS)
